Source: paper PMC5540273 (PLoS ONE, 2017)

What follows are molecules tested on CAMK1G. Conditions: concentration: 1 μM,replicates: in singlicate; n = 1.
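Further: KINOMEscan kinase panel screen.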

SMILES | %Inh [%]
Cc1cccc2c(-c3ccncc3)c(-c3ccc(F)cc3)nn12.Cl [GW461487] | 20
N#Cc1cccc(C(=O)NC2CCN(c3ccnc(Nc4ccc(F)cc4)n3)C2)c1 (stereo not drawn) [GSK1379708] | 0
Cc1n[nH]c2cc(Nc3ccnc(Nc4cccc(CN5CCOCC5)c4)n3)ccc12 [GW682569] | 1
Cn1cc(-c2cccc3c(N)c(C(N)=O)nnc23)cn1 | 7
Nc1nccc(-c2ccc3c(N)n[nH]c3c2)n1 [GSK1034945] | 0
C[C@@H]1CNc2c(sc3ccc4nc(-c5ccc(O)cc5)ccc4c23)C(=O)N1 | 16
COc1cccc(C2=C(Nc3cccc(Cl)c3)C(=O)NC2=O)c1 [SB-341556] | 0
CCn1c(-c2nonc2N)nc2cncc(Br)c21 [SB-738004] | 16
COc1cc2c(Nc3ccc(NC(=O)c4ccccc4)cc3)ncnc2cc1OCCCN1CCOCC1 [GSK301329] | 9
O=C1NCCc2[nH]c(-c3ccncc3)cc21 | 0
Cc1ccc(Nc2ccnc(Nc3ccc4c(c3)CS(=O)(=O)C4)n2)cc1O.Cl [GW579362] | 34
O=C(Nc1n[nH]c2cc(-c3ccco3)ccc12)C1CC1 [SB-737447] | 100
CN(c1cccc(CNc2nc(Nc3ccc4c(c3)CC(=O)N4)ncc2C(F)(F)F)c1)S(C)(=O)=O | 15
Cc1ccc(C(=O)Nc2ccc(Oc3ccc4nc(NC(=O)C5CC5)cn4c3)c(F)c2)c(=O)n1-c1ccccc1 | 0
COC(=O)c1cccc(NC(=O)NC2CCN(c3ccnc(NCc4ccc(F)cc4)n3)CC2)c1 [GSK1379860] | 0
Cl.c1ccc(Oc2ccc(Nc3ccnc4cc(-c5ccc(CN6CCNCC6)o5)ccc34)cc2)nc1 [GW567142] | 0
O=C(NCC1CC1)c1ccc(-c2cc(C(=O)NC3CC3)ccc2F)cc1 [GW810445] | 0
C[C@@H](Oc1cc(-n2cnc3cc(-c4cnn(C)c4)ccc32)sc1C(N)=O)c1ccccc1Cl [GSK580432] | 26
CC(C)c1nc(-c2cccc(NS(=O)(=O)c3ccccc3)c2)c(-c2ccnc(Nc3ccc4c(c3)CN(C)CC4)n2)s1 [GSK1649598] | 11
C[C@@H](Oc1cc(-n2cnc3ccc(-c4ccncc4)cc32)sc1C(N)=O)c1ccccc1Cl [GSK483724] | 21
CCn1c(-c2nonc2N)nc2cncc(CNC3CCNCC3)c21.Cl [SB-747651] | 0
CC(C)S(=O)(=O)N1CCN(Cc2ccc3c(c2)nc(NC(=O)c2ccsc2)n3C[C@H](O)c2ccccc2)CC1 [GW635815] | 19
COc1cc(Nc2nccc(N3CCC(NC(=O)c4cccc(C#N)c4)C3)n2)cc(OC)c1OC (stereo not drawn) [GSK1379751] | 0
Cc1ccc(CC(=O)N2CCc3cc(-c4cn(C)c5ncnc(N)c45)ccc32)cc1 [GSK2634758] | 23
